PI5P4Ka inh = blocks human PI5P4K alpha kinase activity; P48426; PI5P4Kalpha enzyme, ADP-Glo luminescence, 60 min; stronger effect = lower value; max response, %; actives 1.2% (n = 330,000); active = max response of -50% or lower; inconclusive = between -30% and -50%; inactive = -30% or higher; note: value at the top dose of about 77 µM; % is set by controls: 0 for no effect and ±100 for the full control effect
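Luminescence from ADP-Glo served as readout of PI5P4Kalpha activity in a qHTS format. Reaction: enzyme, substrate, compound, ATP at 5 microM final, 60 min at RT.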
WRN inhibitor = blocks human WRN helicase | Q14191 | WRN helicase unwinding, fluorescent forked duplex, kinetic | Potency, µM (highest dose often 114 µM), without a hit: at the top dose activity change, negative = inhibition, most hits filed as inhibitors | actives 0.46% (n = 360,000) | AID 651768; note: potency is the fitted concentration of half-maximal effect; % is set by controls: 0 for no effect and ±100 for the full control effect; nearly all actives have a fitted effect of over 55% in size
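WRN at 20 nM final was preincubated with compound for 15 min at room temperature; reaction started with 100 nM forked duplex oligonucleotide carrying fluorophore and quencher plus 2 mM ATP (final). Unwinding followed kinetically by red fluorescence (ex 525/em 598 nm).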
Pol beta inh = blocks human DNA polymerase beta activity; P06746; Pol beta primer extension/strand displacement, fluorescence kinetic; Potency, µM (doses to about 114 µM), inactives show at the top dose activity change, negative = inhibition, usual class: inhibitors; actives 1.3% (n = 340,000); note: potency is the fitted concentration of half-maximal effect; % is set by controls: 0 for no effect and ±100 for the full control effect
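Kinetic readout of DNA synthesis with strand displacement by Pol beta. Compound and 10 nM enzyme sit 15 min at room temperature; 50 nM substrate starts the reaction, read immediately and at 10 min.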
POLK inh = DNA polymerase kappa (human) inhibition; Potency, µM (highest dose often 107 µM), for the others: top-dose activity, negative = inhibition, actives largely listed as inhibitors; AID 588579; Q9UBT6; actives 0.53% (n = 400,000); purified Pol kappa, fluorescent DNA synthesis assay, 10 min; note: potency is the fitted concentration of half-maximal effect; % is set by controls: 0 for no effect and ±100 for the full control effect
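Readout: fluorescence, taken kinetically at 0 and 10 min. Conditions: 10 nM Pol kappa, 15 min RT compound preincubation, 50 nM substrate final. Controls: enzyme-free buffer wells.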
Pol eta inh = blocks human DNA polymerase eta activity | Q9Y253 | AID 588591 | recombinant Pol eta, fluorescent DNA replication assay | Potency, µM (highest dose often 114 µM), for the others: top-dose activity change, negative = inhibition, usual class: inhibitors | actives 1.2% (n = 390,000); note: potency is the fitted concentration of half-maximal effect; % is set by controls: 0 for no effect and ±100 for the full control effect
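Pol eta at 10 nM preincubated with compounds 15 min at room temperature; reaction started with fluorescent substrate (50 nM final) and read kinetically at 0 and 10 min.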
Pol iota inh = blocks human DNA polymerase iota activity; Pol iota fluorescent replication assay, 10 min; Potency, µM (highest dose often 115 µM), without a hit: at the highest dose activity, negative = inhibition, hits mostly inhibitors; actives 1% (n = 390,000); AID 588590; note: potency is the fitted concentration of half-maximal effect
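Fluorescent replication assay read twice, at 0 min and 10 min after adding 50 nM (final) substrate. Enzyme (10 nM) and compounds were first incubated 15 min at room temperature; enzyme-free buffer wells were negative controls.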
Active calls of the source: *; [ ] = dose if it differs, or a comment. This is a sample that favours compounds with a hit; in the whole collection about 2.8% have one here. Unless noted, calls come from the whole dose curve; as a rule, active = well fitted curve in the direction sought with a large enough effect; inconclusive = small, poorly fitted or top-dose-only effect, or another doubt; inactive = no such curve, though single readings can be large; an effect the other way counts as inactive or inconclusive.

COc1ccc2nc3cc(Cl)ccc3c(Nc3cc(C(C)C)c(O)cc3C)c2c1 was read as PI5P4Ka inh inconclusive, WRN inhibitor 1%[57.1 µM], Pol beta inh -10%, POLK inh -3%, Pol eta inh -15% and Pol iota inh 37%.
Screening CC(C)(C)OC(=O)NCC(=O)Oc1cc2oc(=O)cc(-c3ccccc3)c2cc1Cl returned PI5P4Ka inh -72*, WRN inhibitor -1%, Pol beta inh -14%, POLK inh -4%, Pol eta inh -12% and Pol iota inh 7%.
`O=C(Nc1ccc2oc(-c3cccnc3)nc2c1)c1ccc2c(c1)OCCO2` gave PI5P4Ka inh -8, WRN inhibitor inconclusive, Pol beta inh 14µM*, POLK inh inconclusive, Pol eta inh inconclusive and Pol iota inh inconclusive.
For O=C(CSc1nnc(-c2ccco2)c(-c2ccco2)n1)c1ccccc1 the results were PI5P4Ka inh inconclusive, WRN inhibitor inconclusive, Pol beta inh -5%, POLK inh 79µM*, Pol eta inh 35µM* and Pol iota inh 18µM*.
Cc1ccc(NC(=O)C(=Cc2ccc(C(=O)O)cc2)C(=O)Nc2ccc(C)cc2C)c(C)c1 was read as PI5P4Ka inh 1, WRN inhibitor inconclusive, Pol beta inh -25%, POLK inh 8%, Pol eta inh 79µM* and Pol iota inh 13µM*.
For Cc1cc(C)nc(NC(=S)NC(=O)c2ccccc2F)n1 the results were PI5P4Ka inh 1, WRN inhibitor 2%, POLK inh -15%, Pol eta inh -12% and Pol iota inh 70%.
For Cc1cccc(Nc2nnc(SC/C(O)=C(\C#N)c3nc4ccccc4[nH]3)s2)c1 the results were PI5P4Ka inh -54*, WRN inhibitor -21%[57.1 µM], Pol beta inh inconclusive, POLK inh -18%, Pol eta inh inconclusive and Pol iota inh -5%.
ClN=C1C=CC=CC1=NCl was read as PI5P4Ka inh -77* and WRN inhibitor inconclusive.
O=C1C=CC(O)(c2cc(=O)c3c(O)cc(O)cc3o2)C=C1 was read as PI5P4Ka inh inconclusive, WRN inhibitor -13%[11.6 µM], Pol beta inh 14%, POLK inh -8%, Pol eta inh inconclusive and Pol iota inh 6.3µM*.
`Cc1cc(C)cc(NC(=O)CCCn2c(=O)c3cccn3c3ccccc32)c1` gave Pol beta inh -20%, POLK inh -6%, Pol eta inh -21% and Pol iota inh 34%.
`COc1cccc(-c2nc(SCc3ccc(C)cc3)n3[nH]c(=O)cc3n2)c1` gave Pol beta inh inconclusive, POLK inh -16%, Pol eta inh -8% and Pol iota inh 89µM*.
For COc1cccc(-c2cc(C(=O)Nc3cc(Cl)ccc3O)on2)c1 the results were Pol beta inh 1%, POLK inh -16%, Pol eta inh -14% and Pol iota inh -17%.
Cc1ccc(-n2sc3cc(F)ccc3c2=O)c(C)c1 was read as PI5P4Ka inh -87*, WRN inhibitor -7% and Pol eta inh -13%.
COc1ccc(CNc2cc(-c3ccoc3)ncn2)c(OC)c1 was read as POLK inh -6%[60.1 µM].
COC1=C/C(=C/c2c(N)n3cc(C)sc3nc2=O)C=CC1=O was read as PI5P4Ka inh -81*, WRN inhibitor -12%, Pol beta inh 2%, POLK inh -9%, Pol eta inh -8% and Pol iota inh 27%.
Screening Cc1cc(C)nc(Nc2ccc(O)cc2)n1 returned PI5P4Ka inh 4, WRN inhibitor 1%, Pol beta inh 8%, POLK inh -9%, Pol eta inh -25% and Pol iota inh 11%.
For CCC(=O)/C=C1/Sc2ccc(OC)cc2N1CCO the results were PI5P4Ka inh -51*, WRN inhibitor -2%, Pol beta inh -13%, POLK inh -1%, Pol eta inh -22% and Pol iota inh 71%.
For O=C1c2ccccc2C(=O)N1N(c1ccccc1)c1ccccc1 the results were PI5P4Ka inh -1, WRN inhibitor -19%, POLK inh -13%, Pol eta inh -11% and Pol iota inh -27%.
`O=S(=O)(c1cccc(C(F)(F)F)c1)n1c(/C=C/c2ccccc2)nc2ccccc21` gave Pol beta inh 6%, POLK inh -6%[60.1 µM], Pol eta inh inconclusive and Pol iota inh -8%.
`Cc1cc(C)c2c(/C=C/c3ccc(N(C)C)cc3)ccnc2c1` gave POLK inh 2% and Pol iota inh 19%.
Screening Cc1cccc(-n2nc(C)c3c(C(=O)O)cc(-c4cccs4)nc32)c1 returned PI5P4Ka inh 19, WRN inhibitor -11%, Pol beta inh -11%, POLK inh -6%, Pol eta inh -9% and Pol iota inh 98%.
`CCNc1nc(NCC)n2c(SCC(=O)Nc3ccc(OC)c(OC)c3)nnc2n1` gave PI5P4Ka inh -12, WRN inhibitor -11%, POLK inh -25%, Pol eta inh inconclusive and Pol iota inh 3%.
For O=C(O)c1ccc(-c2nc3ccccc3s2)o1 the results were PI5P4Ka inh -24, WRN inhibitor 4%, Pol beta inh -17%, POLK inh 7%, Pol eta inh 26% and Pol iota inh inconclusive.
Screening CC[C@H](C)NC(=O)c1ccc(Cn2c(=S)[nH]c3c([nH]c4ccc(OC)cc43)c2=O)cc1 returned PI5P4Ka inh inconclusive, WRN inhibitor -2%[11.6 µM], Pol beta inh inconclusive, POLK inh 1%, Pol eta inh 18µM* and Pol iota inh inconclusive.
Screening Oc1c(N=Nc2nn[nH]n2)ccc2ccccc12 returned PI5P4Ka inh -82* and WRN inhibitor -32%[57.1 µM].
`CCOc1ccc(C2C(=O)N(C3CCCCCC3)CC(=O)N2CCC2=CCCCC2)cc1OC` (centres undefined) gave Pol beta inh 7%, POLK inh -6%[60.1 µM], Pol eta inh -4% and Pol iota inh 6%.
Screening N#Cc1c(-c2ccccc2)nc(SCC(=O)Nc2ccccc2)[nH]c1=O returned PI5P4Ka inh inconclusive, WRN inhibitor -15%, Pol beta inh -21%, POLK inh -4%, Pol eta inh 2% and Pol iota inh 7%.
`COc1cc(NC(=O)Cn2c(=O)n(Cc3ccco3)c(=O)c3sc4ccccc4c32)cc(OC)c1` gave Pol beta inh 47%, POLK inh 5%, Pol eta inh 0% and Pol iota inh 25%.
For Cc1cc(NC(=O)c2ccc(N3CCCC3)c([N+](=O)[O-])c2)no1 the results were PI5P4Ka inh -15, WRN inhibitor -12%, Pol beta inh 20µM*, POLK inh -13%, Pol eta inh inconclusive and Pol iota inh inconclusive.

Compound activity: PubChem, National Center for Advancing Translational Sciences (NCATS)
